Bioassay records: PubChem, National Center for Advancing Translational Sciences (NCATS)
HCMV inh – human cytomegalovirus inhibition; HFF cells, HCMV-luciferase reporter, 72 h; stronger effect = lower value; activity change, negative = inhibition, % at 57.5 µM; hit rate 4.5% among 410,000; in the data active = activity change below about -60%; inconclusive = no clear call, values can overlap the other calls; inactive = above about -39%
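Two compound doses tested in HFFs infected with HCMV-luciferase, MOI 1 PFU/cell, 72 h at 37C. Lysate luminescence read with OneGlo; data normalized against buffer-only and 10uM Salinomycin inhibitor controls.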
HCV inhibitor – HCV inhibition. Huh7.5.1 HCVcc-Cre infection, luciferase reporter, 44 h. Potency, µM (doses to about 41.8 µM), most hits filed as inhibitors. hit rate 3.4% among 340,000
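After 44 h co-culture of compound, cells and HCVcc-Cre (~0.5 moi), substrate is added for 15 min at room temperature and luciferase measured over 15 sec. Cells were seeded at 1,000/well and pre-cultured 4 h.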
Lassa entry inh – inhibitors of Lassa virus binding or cell entry. Lassa virus pseudotype entry inhibition, cell reporter. Potency, µM (titrated, usually from 37.9 µM), most hits filed as inhibitors. hit rate 1.2% among 300,000. AID 540256; calls by dose curve; tested in HEK293 cells; also: nearly all actives have a fitted effect of over 50% in size
MARV entry inh – blocks Marburg virus binding to or entry into cells. Marburg virus pseudotyped entry inhibition, cell reporter. Potency, µM (titrated, usually from 37.8 µM), usual class: inhibitors. hit rate 1.8% among 300,000; calls by dose curve; tested in HEK293 cells
Pf growth 48h – inhibits P. falciparum growth in the first generation, 48 h | AID 504832 | hit rate 5.9% among 310,000 | Potency, µM (highest dose often 28.7 µM), hits mostly inhibitors | P. falciparum luciferase growth in erythrocytes, 48 h
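Firefly luciferase activity from engineered P. falciparum reports growth; inhibitors lower the luminescent signal. Cultures contained 2% hematocrit erythrocytes at 0.1% final parasitemia.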
Pf growth 96h – P. falciparum growth inhibition at 96 hours | Potency, µM (doses to about 28.7 µM), hits mostly inhibitors | AID 504834 | P. falciparum luciferase reporter growth, 96 h | hit rate 6.9% among 320,000
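P. falciparum expressing integrated firefly luciferase grown in erythrocytes (2% hematocrit, 0.05% parasitemia final) with compounds for 96 hours at 37 C, 5% CO2. Growth inhibition read as loss of luminescence after adding luciferase detection reagent.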
Hits are given with their value; . = inactive; ? = inconclusive; / = not tested or not shown; [ ] = another dose, or the depositor's remark. Shown are actives, neighbours in structure and some others; about 14% of the full set was active somewhere. Unless noted, calls follow the shape of the dose curve; as a rule, active = well fitted inhibition curve with a large enough effect; inconclusive = small, poorly fitted or top-dose-only effect, or another doubt; inactive = no such curve, though single readings can be large or run the other way.

SMILES	HCMV inh	HCV inhibitor	Lassa entry inh	MARV entry inh	Pf growth 48h	Pf growth 96h
Cc1ccc(C(C(=O)NC2CCCCC2)N(Cc2cccnc2)C(=O)C2COc3ccccc3O2)o1 (stereo not drawn)	.	.	.	?	5.22µM	.
C=CCn1c(SCc2ccc(C(=O)Nc3nccs3)cc2)nnc1-c1ccc(C)c(Cl)c1	-94.3	8.91µM	11.2µM	?	?	.
CC1(C)Cc2cccc(OCC(=O)N3CCN(c4ccccc4Cl)CC3)c2O1	.	?	?	.	?	?
COc1cc(SC)ccc1C(=O)N1CCCCCC1	.	.	.	.	?	.
CN(C)CCNC(=O)c1ccccc1	.	.	.	?	/	.
Cc1nc(COc2ccc(C(=O)Nc3ccccc3N3CCOCC3)cc2)cs1	.	11µM	.	.	.	?
CCCN(CCC)C1=CC(=[N+]2CCCC2)CC(C)(C)C1	-101	?	10µM	?	1.5µM	0.33µM
Cc1ccc(Cn2nc(C)c(NC(=O)CCCn3nc([N+](=O)[O-])c(Cl)c3C)c2C)cc1	.	.	?	.	.	.
CC1CCN(CCCNC(=O)c2cc3c(=O)n(C)c4ccccc4c3n2C)CC1	.	?	/	/	/	7.4µM
CC(C)NC(=O)C1(C)CCN1C(=O)Cc1ccc(-c2ccccc2)cc1 (stereo not drawn)	.	/	/	/	/	/
COc1ccc(CN2CC(=O)N3[C@H]4c5ccc(OC)cc5OC[C@@H]4[C@H](c4ccccc4)[C@]3(C)C2=O)cc1	.	?	/	/	4.65µM	?
Clc1ccc(CNc2ccc3nnc(-c4ccccc4)n3n2)cc1	.	.[8.37 µM]	.	.	?	.
Cc1ccccc1OCc1nc2ccccc2c(=O)n1/N=C/c1cn[nH]c1-c1ccccc1	.	?	10µM	16µM	?	?
CCOC(=O)C1(C)CCN1C(=O)c1cc(C)oc1C (stereo not drawn)	.	/	/	/	/	/
CCCCSc1nc2sc3c(c2c(=O)n1-c1ccc(OC)cc1)CCN(C)C3	?	.	.	?	9.3µM	?
Cc1nn(-c2ccc([N+](=O)[O-])cc2)c2c1C(c1ccc(OC(F)F)cc1)N1C(=N2)C(=O)Nc2ccccc21 (stereo not drawn)	.	2µM	?	?	?	?
Cc1nnc(SCC(=O)NNC(=O)c2ccc(F)cc2)n1Cc1ccccc1	.	.	.	.	/	/
Cc1cc(SCC(=O)c2ccc(O)c(O)c2)nc2ccccc12	-70	?	.	?	.	.
Cc1ccc(Nc2nc(N)nc(CC#N)n2)cc1	.	.	.	.	.	/
Cc1ccc(CN2C(=O)CSCC2(C)C(=O)NC(C)C)cc1 (stereo not drawn)	.	/	/	/	/	/
O=C(Nc1nnc2n1CCS2)c1cc(C(F)(F)F)cc(C(F)(F)F)c1	.	/	?	/	/	/
CC1Cc2ccccc2N1c1ncnc(N)c1[N+](=O)[O-] (stereo not drawn)	-101.3	.	.	.	.	.
O=C(CCCOc1ccc(Cl)cc1Cl)Nc1ccccc1C(=O)O	.	.	?	3.16µM	.	.
CCOC(=O)c1c(NC(C)=O)sc2c1CCN(Cc1ccccc1)C2	.	?	/	/	.	?
COc1cc(CCCN2CCNC[C@@H]2Cc2ccccc2)cc(OC)c1OC	.	.	/	/	?	.
SMILES	HCMV inh	HCV inhibitor	Lassa entry inh	MARV entry inh	Pf growth 48h	Pf growth 96h
O=C(COC(=O)c1cc(S(=O)(=O)N2CCOCC2)ccc1F)c1ccccc1	.	.	/	/	/	/
Cc1ccc(C(=O)COc2ccccc2N2C(=O)c3ccccc3C2=O)cc1	.	.	.	.	.	3.3µM
CCOC(=O)c1sc(NC(=O)CSc2nccc(C)n2)nc1C	.	.	/	/	.	.
c1ccc(Cn2nnnc2C(c2cccnc2)N2CCN(c3ccccc3)CC2)cc1 (stereo not drawn)	.	.	?	.	13µM	/
COc1cccc(C2C(C(=O)Nc3ccccc3OC)=C(C)Nc3nc(-c4ccco4)nn32)c1 (stereo not drawn)	.	/	?	.	/	/
O=C(Nc1cccc2cccnc12)c1ccc(F)cc1	.	/	.	/	/	/
CCC(C)(C)NC(=O)C(c1ccncc1)N(C(=O)Cn1nnc2ccccc21)c1cc2c(cc1C(C)=O)OCO2 (stereo not drawn)	?	.	.	.	?	.
CCN(Cc1ccccc1)C(c1ccncc1)c1nnnn1C(C)(C)C (stereo not drawn)	.	.	.	.	?	.
COc1cc(SC)ccc1C(=O)N1CCC(Cc2ccccc2)CC1	/	/	8.2µM	?	/	/
O=C(O)c1cc(S(=O)(=O)N2CCN(C(c3ccccc3)c3ccccc3)CC2)ccc1Cl	.	.	.	.	11.7µM	9.28µM
COc1cccc(C(=O)Nc2cccc(OCc3cc(=O)n4cccc(C)c4n3)c2)c1	.	/	.	/	/	/
CC(=O)/C(N=Nc1ccc2c(c1)OCCO2)=C(\C)O	-70.7	.	?	?	.	.
COC(/C=C/Nc1ccc(OC)cc1)=C(C#N)C#N	.	.	.	.	?	.
CCc1ccc(NC(=O)CSc2nccn2-c2ccc(OC)cc2)cc1	-99.6	/	.	/	/	/
Cc1ccc(NC(=O)C2CCN(S(=O)(=O)c3ccc4c(c3)NC(=O)CO4)CC2)cc1	?	?	.	.	?	13µM
COc1ccc(OC2CCN(S(=O)(=O)c3ccc(OC)cc3)CC2)cc1	?	?	?	.	.[0.00184 µM]	?
CC(c1nc2ccccc2c(=O)[nH]1)N1CCN(S(=O)(=O)c2ccc(F)c(Cl)c2)CC1 (stereo not drawn)	.	/	/	/	/	/
CCOc1ccc(NC(=O)Cn2c(=O)n(CCCC(=O)NC3CCN(Cc4ccccc4)CC3)c(=O)c3ccccc32)cc1	.	?	.	?	5.22µM	.
COc1ccc(C(CNC(=O)Cc2ccccc2Cl)N2CCCCC2)cc1 (stereo not drawn)	.	.	.	3.98µM	.	.
COc1ccc(CN(C)C(=O)COC(=O)c2ccc(-c3ccccc3)cc2)c(OC)c1OC	.	.	.	.	?	.
CCc1cc(=O)oc2cc(C)cc(OC(C)C(=O)NCc3ccccn3)c12 (stereo not drawn)	.	.	/	/	3.7µM	2.08µM
COc1ccc(-c2cc(C(F)(F)F)nc(N3CCCCC3)n2)cc1OC	.	.	?	?	3.3µM	.
CCN1CCN(C(=S)Nc2ccc3nc(N4CCN(CC)CC4)cc(C)c3c2)CC1	.	13µM	?	?	6.6µM	.
Cc1cc(-c2nc3ccccc3s2)ccc1N	.	.	3.55µM	?	/	/
CC(C)(C)c1ccc(CN(Cc2ccccc2)C(c2ccccn2)c2nnnn2C(C)(C)C)cc1 (stereo not drawn)	.	10µM	5.62µM	?	1.65µM	/
Cn1c(=O)c2c(nc(NCC3CCCC(CN)C3)n2Cc2ccc(Cl)cc2Cl)n(C)c1=O (stereo not drawn)	-99	11µM	/	/	2.9µM	2.9µM
CCOC(=O)c1c(NC(=O)C2COc3ccccc3O2)sc(C)c1C (stereo not drawn)	.	.	.	.	5.9µM	.
C=CC1CN(C(=O)OCC(Cl)(Cl)Cl)C2CC3c4ccc(OC)cc4NC3C3CC1C2CO3 (stereo not drawn)	/	10µM	/	/	/	/
Cc1csc(CN(C)C(=O)CC2C(=O)NCCN2Cc2ccc(F)c(F)c2)n1 (stereo not drawn)	.	.	.	.	.	13.1µM
